In the library only some 3.5% were active in any assay of this set; here they are far more common.
GPR151 ag = activators of human GPR151, primary screen, cell-based, PathHunter beta-arrestin, luminescence; PathHunter beta-arrestin GPR151 cells; 1% of 650,000 active; activation, % at 11.2 µM; in the data active = activation above about 4.9%;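 note: 0% = median of compound wells and 100% = cells with positive control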
MITF primary = MITF inhibitors, primary screen, biochemical, AlphaScreen, human; inhibition, % at 2.6 µM; AlphaScreen MITF homodimerization, bead proximity signal; AID 1259374, 2018; 0.91% of 650,000 active; Microphthalmia-associated transcription factor (Homo sapiens), O75030; in the data active = inhibition above about 50%;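 note: 0% = vehicle wells with protein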
Target sequence (O75030 whole entry, looked up): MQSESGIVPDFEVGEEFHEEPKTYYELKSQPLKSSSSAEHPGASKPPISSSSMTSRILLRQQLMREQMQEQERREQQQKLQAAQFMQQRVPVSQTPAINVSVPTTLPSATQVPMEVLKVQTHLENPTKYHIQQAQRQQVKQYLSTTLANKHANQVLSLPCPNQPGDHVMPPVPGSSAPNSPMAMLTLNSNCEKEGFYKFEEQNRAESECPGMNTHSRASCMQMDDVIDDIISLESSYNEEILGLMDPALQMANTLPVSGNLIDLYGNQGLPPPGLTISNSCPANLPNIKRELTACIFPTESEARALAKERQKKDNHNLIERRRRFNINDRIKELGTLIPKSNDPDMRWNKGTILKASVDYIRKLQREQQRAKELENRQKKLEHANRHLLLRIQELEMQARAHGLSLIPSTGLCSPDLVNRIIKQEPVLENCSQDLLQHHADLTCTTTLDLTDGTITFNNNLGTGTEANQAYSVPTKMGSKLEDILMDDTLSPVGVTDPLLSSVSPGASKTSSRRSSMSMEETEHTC
TEAD-YAP inh = TEAD-YAP interaction inhibition, primary screen, TEAD-YAP interaction inhibitor project, luminescence, HEK-TIYL cells; TEAD-Gal4/YAP UAS-luciferase luminescence; inhibition, % at 9.12 µM; 1.4% of 640,000 active; AID 1259422, 2018; in the data active = inhibition above about 32%;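 note: 0% = median of test compound wells and 100% = reference inhibitor wells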
FBW7 act = FBW7 E3 ligase activators, primary screen, biochemical, AlphaScreen, human; 0.13% of 650,000 active; AlphaScreen FBW7–phospho-cyclin E peptide binding, activator screen; normalized activity (activation), % at 26.1 µM; F-box/WD repeat-containing protein 7 (Homo sapiens), Q969H0; in the data active = normalized activity above about 1.9%;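 note: purified mutant Fbw7 with reduced substrate affinity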
GPR151 confirm = GPR151 activators, triplicate retest, confirmation, cell-based, PathHunter beta-arrestin, luminescence; shares compounds with GPR151 ag; GPR151 PathHunter beta-arrestin cells, 90 min; % of EA-reagent control over plate median; activation, % at 11.2 µM; 6,700 tested, under 10 active; AID 1508609, 2020;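 active = mean percent activation across replicates above the confirmation screen cutoff of 4.91%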
GPR119 ag = GPR119 activators in beta-arrestin cells, counter-screen for GPR151 activator project, cell-based, PathHunter beta-arrestin, luminescence, triplicate. shares compounds with GPR151 ag. 90 min; 0 = compound-well median, 100 = enzyme-acceptor control. activation, % at 11.2 µM. 0.3% of 6,700 active. AID 1508611, 2020;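 active = mean percent activation in the counterscreen above 29.09%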;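 note: counterscreen on off-target GPR119 to flag nonselective hits from the GPR151 activator screen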
* hit, by the source's call; nt = no result shown; ! = not confirmed by another sample.

SMILES	GPR151 ag	MITF primary	TEAD-YAP inh	FBW7 act	GPR151 confirm	GPR119 ag
OCCOc1ccc(Br)cc1CO	-1	10	7	1	nt	nt
COc1cc2sc(=NC(=O)c3cccc([N+](=O)[O-])c3)n(C)c2cc1OC	-1	17	-8	0	nt	nt
CC(=O)NNc1cccc(Cl)c1	6.1*	-10	4	0	0	-3
Cc1cc(C(=O)Nc2ccc(I)c(C)n2)ccc1[N+](=O)[O-]	0	19	-28	0	nt	nt
CCOc1cccc(C2NC(=O)NC(C)=C2C(=O)OC2CCCCCC2)c1 (configuration not stated)	5.7*	6	-11	0	0	3
COC(=O)c1ccc2c(=O)n(CCc3ccc(S(N)(=O)=O)cc3)c(SCc3c(F)cccc3F)nc2c1	16*	23	0	0	0	1
CC(=O)c1ccc(C(C)(C)C)cc1NC(=O)c1ccc(Cl)cc1	0	4	3	0	nt	nt
CC(C)(C)c1ccc(C(=O)NC(=O)COC(=O)/C=C/c2cccc([N+](=O)[O-])c2)cc1	1	6	0	0	nt	nt
Cc1ccc(-n2c(/C=C\c3cccc(C(F)(F)F)c3)nc3ccccc3c2=O)cc1Cl	0	-14	-5	0	nt	nt
CCOC(=O)c1ccc(NC(=O)Nc2cccc([N+](=O)[O-])c2C)cc1	-2	-8	-8	0	nt	nt
Cc1ccc(NC(=O)C(CC(=O)O)NCc2ccco2)cc1 (configuration not stated)	7.6*	-5	-6	0	0	3
CC(=O)N(c1cccc2ccccc12)C1C=CS(=O)(=O)C1 (configuration not stated)	4.9*	-10	-2	0	0	-7
CCOC(=O)N1CCN(CC(O)COc2ccc([N+](=O)[O-])cc2)CC1 (configuration not stated)	5.4*	-12	-4	0	1	19
CCN(CC)c1nc(NCCCN2CCCC2=O)nc(Nc2nccc3ccccc23)n1	0	12	3	0	nt	nt
COc1cc([N+](=O)[O-])c2nccnc2c1	2	0	1	-1	nt	nt
CCOc1ccccc1C(=O)Nc1ccccc1NC(C)=O	2	8	11	0	nt	nt
O=C(/C=C\c1ccc([N+](=O)[O-])cc1)Nc1nnc(-c2cccs2)o1	6.7*	-5	-5	0	-1	1
CCC1C(=O)NCCN1Cc1ccc2c(c1)CN(Cc1cccc(C)n1)CCO2 (configuration not stated)	5.4*	7	0	0	-1	-11
CC(=O)Nc1ccc(NS(=O)(=O)c2ccc([N+](=O)[O-])cc2)cc1	18*	13	8	1	1	1
Cc1ccc(COc2c(Br)cc(/C=C(\C#N)c3nn(CCO)c(N)c3C#N)cc2Br)cc1	6.9*	7	-4	0	0	5
CCC(=O)Nc1ccc(NC(=S)NC(=O)/C=C/c2ccco2)cc1	1	12	-2	0	nt	nt
C=CCN1C(=O)CC(c2ccccc2)Nc2ccccc21 (configuration not stated)	1	2	-5	0	nt	nt
C=CCN1C(=O)/C(=C/c2ccc(OCC(=O)O)cc2)S/C1=N/c1nccs1	7.0*	6	-1	0	2	4
O=C1N[C@@H](Cc2ccc(O)cc2)C(=O)N2CCN(C(=O)c3cc(F)ccc3F)C[C@H]12	5.7*	-2	-18	0	1	9
CCCCOc1ccc(C(=O)Nc2ccc3c4c(cccc24)C(=O)N3CC)cc1	1	3	9	0	nt	nt
SMILES	GPR151 ag	MITF primary	TEAD-YAP inh	FBW7 act	GPR151 confirm	GPR119 ag
CN1CCN(CCCNc2nc(=S)[nH]c3ccccc23)CC1	0	-9	-5	0	nt	nt
CC(=O)Nc1ccc(-c2csc(Nc3ccc([N+](=O)[O-])cc3)n2)cc1	-1	-1	1	0	nt	nt
CCN1CCN(C(=O)c2ccc(CS(=O)Cc3ccc(Cl)cc3)o2)CC1 (configuration not stated)	1	2	-3	0	nt	nt
COc1cc(C(=O)O/N=C(\N)c2ccc(Br)cc2)cc(OC)c1OC	6.6*	13	0	0	0	-10
O=c1[nH]c(O)c(/C=C2\C=NN=C2c2ccc(Cl)cc2)c(=O)[nH]1	-1	19	13	0	nt	nt
O=C(O)c1ccc(CNc2c(N3CCCCC3)c(=O)c2=O)cc1	7.5*	1	-6	0	0	-1
CC(=O)Oc1ccc(C2Nc3c(C(=O)O)ccc([N+](=O)[O-])c3C3C=CCC32)cc1 (configuration not stated)	-1	19	-2	-1	nt	nt
COc1cc(NC(=O)c2cc(Br)ccc2OC)ccc1NC(=O)c1ccco1	0	6	1	0	nt	nt
CCn1c2ccccc2c2cc(/C=N/NC(=O)c3nnn(-c4nonc4N)c3C)ccc21	0	-10	3	0	nt	nt
CCOc1ccc2c(c1)sc(=NC(=O)c1ccc(S(=O)(=O)N(C)C)cc1)n2CC	2	7	8	0	nt	nt
Cc1ccc(CNC(=O)c2cc3c(s2)CS(=O)(=O)C3)cc1	5.7*	-6	-15	0	0	10
COC(=O)c1sc(NC(=O)c2sc3ccccc3c2Cl)nc1C	2	28	-59	0	nt	nt
O=C1NC(=S)NC(=O)C1=Cc1cccc(OC(=O)c2ccc(Cl)cc2)c1	5.9*	12	-1	0	0	10
COC(=O)c1c(NC(=O)/C=C\C(=O)O)sc(C)c1C	14*	21	-1	0	-1	3
O=c1c2c(-c3ccccc3)csc2ncn1Cc1ccc([N+](=O)[O-])cc1	5.6*	20	4	0	-1	-3
Cc1ccc(NC(=O)c2scc3c2CCCC3)cc1	-3	0	30	0	nt	nt
CCc1ccc(CN2CCC(C(=O)NC(C)C)CC2)cc1	0	34	7	0	nt	nt
CCOC(=O)c1sc2nc3c(c(-c4cccs4)c2c1N)CCCC3	-2	-2	-3	0	nt	nt
Cc1ccc(N2CC(NC(=O)C3CCCC3)CC2=O)cc1C (configuration not stated)	5.5*	-15	6	0	1	6
O=C(Nc1ccc(Oc2cccc(Oc3ccc(NC(=O)c4ccccc4F)cc3)c2)cc1)c1ccccc1F	18*	12	-2	0	-1	-10

Screening data from PubChem BioAssay.
